Common to all, as to set-up: species or system human, MV4-11 + K-562 + COLO205 + SK-N-BE2 + OVCAR-8
For one experiment, the system named is BUB1. The settings on record: read-out: apparent Kd, n = 1.
The test system of another experiment is PRKD3. The settings on record: read-out: apparent Kd, n = 1.
The subject of a further experiment is T1, DJA1.
T1 construct: gene DNAJA1
Conditions: read-out: apparent Kd, compound concentrations: 100 nM and 1000 nM (sheet 'Samples'), n = 1.

Another experiment has as its system PIK3CD. Conditions: read-out: apparent Kd, n = 1.
Another experiment concerns CSNK1D. Conditions: read-out: apparent Kd, n = 1.
A further experiment relates to TGFBR2. The settings on record: read-out: apparent Kd; compound concentrations:100 nM and 1000 nM (sheet 'Samples'); n = 1.
The test system of another experiment is MAPK9. Conditions: read-out: apparent Kd, n = 1.
In another experiment the test system is MAPKAPK2. The settings on record: read-out: apparent Kd, n = 1.
A further experiment relates to MAP4K5. The settings on record: read-out: apparent Kd, n = 1.
For a further experiment, the system named is MAP2K2. The settings on record: read-out: apparent Kd, n = 1.
Another experiment concerns PDGFRB. The settings on record: read-out: apparent Kd, n = 1.
A further experiment deals with NQO1. The settings on record: read-out: apparent Kd; compound concentrations:100 nM and 1000 nM (sheet 'Samples'); n = 1.
A further experiment has as its system EPHA2. The settings on record: read-out: apparent Kd, compound concentrations: 100 nM and 1000 nM (sheet 'Samples'), n = 1.
The test system of another experiment is NQO2. Conditions: read-out: apparent Kd, n = 1.
A further experiment concerns PDXK. The settings on record: read-out: apparent Kd, compound concentrations: 100 nM and 1000 nM (sheet 'Samples'), n = 1.
The next experiment concerns MAP2K1. The settings on record: read-out: apparent Kd; compound concentrations:100 nM and 1000 nM (sheet 'Samples'); n = 1.
The mark [1] stands for this setting: compound concentrations:100 nM and 1000 nM (sheet 'Samples').

Like-named read-outs stand apart in the source and are kept apart here.

As for `CC(C)c1nc(-c2cccc(NS(=O)(=O)c3c(F)cccc3F)c2)c(-c2ccnc(Nc3ccc(N4CCOCC4)nc3)n2)s1.Cl` [GSK1723980B], the potency estimated from few doses is 191 nM with BUB1 (compound concentrations: 100 nM and 1000 nM (sheet 'Samples'), CATDS: 3.0141053938719398E-2); 156 nM in the experiment with PRKD3 (compound concentrations: 100 nM and 1000 nM (sheet 'Samples'), CATDS: 3.3451662470077102E-2). On to `Cn1cc(-c2ccc3c(c2)CCN3C(=O)Cc2cc(F)cc(C(F)(F)F)c2)c2c(N)ncnc21` [GSK2635225A], for which the potency estimated from few doses is 902 nM in the experiment with DJA1 (CATDS: 0.15894194998460401); 139 nM in the experiment on PIK3CD (compound concentrations: 100 nM and 1000 nM (sheet 'Samples'), CATDS: 0.457718684353002). Regarding `N#Cc1cccc(Nc2nccc(-c3cnn4ncccc34)n2)c1` [GW778894X], the figures for the potency estimated from few doses in the experiment with CSNK1D (setting [1]) and in the experiment with TGFBR2 were 199 nM and 35.7 nM, respectively.

In the case of `O=S(=O)(CCOCc1ccc(-c2ccc3ncnc(Nc4ccc(OCc5cccc(F)c5)c(Cl)c4)c3c2)o1)c1ccccc1` [GW615311X], the potency estimated from few doses was 2360 nM in the experiment with MAPK9 (compound concentrations: 100 nM and 1000 nM (sheet 'Samples'), CATDS: 2.2235644452826799E-2); 176 nM in the experiment on PIK3CD (compound concentrations: 100 nM and 1000 nM (sheet 'Samples'), CATDS: 0.10575353255485199). For `CS(=O)(=O)Cc1ccc(Nc2nccc(-c3c(-c4cccc(NC(=O)c5c(F)cccc5F)c4)nn4ccccc34)n2)cc1` [GSK323543A], the potency estimated from few doses with MAPKAPK2 (compound concentrations: 100 nM and 1000 nM (sheet 'Samples'), CATDS: 7.72685747843148E-2) is 870 nM. Turning to `COc1cc2ncn(-c3cc(OCc4cccs4)c(C(N)=O)s3)c2cc1OC` [GSK312948A], the potency estimated from few doses in the experiment with MAP4K5 (setting [1]) was 116 nM. On to `Nc1nc(N)c2nc(-c3ccccc3)[nH]c2n1` [SKF-12778], for which the values for the potency estimated from few doses in the experiment with CSNK1D (setting [1]) and with MAPK9 (setting [1]) were 2130 nM and 2000 nM, respectively. With `CN1CCN(Cc2ccc(-c3ccc4c(Nc5ccc(Oc6ccccn6)cc5)ccnc4c3)o2)CC1` [GW567140X], the potency estimated from few doses with MAP2K2 (compound concentrations: 100 nM and 1000 nM (sheet 'Samples'), CATDS: 3.1784212717953002E-2) is 2090 nM. Regarding `CC(C)c1nc(-c2ccc(F)c(NS(=O)(=O)c3c(F)cccc3F)c2)c(-c2ccnc(Nc3ccc(N4CCOCC4)nc3)n2)s1` [GSK1804250A], the potency estimated from few doses is 553 nM in the experiment with BUB1 (setting [1]) and 510 nM in the experiment with PRKD3 (setting [1]).

Turning to `Nc1ncc(-c2cn[nH]c2)c2scc(-c3ccc4c(c3)CCN4C(=O)Cc3ccccc3)c12` [GSK2593067A], the potency estimated from few doses in the experiment on DJA1 (CATDS: 0.221714333862437) was 118 nM; in the experiment on MAP4K5 (compound concentrations: 100 nM and 1000 nM (sheet 'Samples'), CATDS: 8.2420323237496707E-2), 674 nM; in the experiment with PIK3CD (compound concentrations: 100 nM and 1000 nM (sheet 'Samples'), CATDS: 0.15776824540953199) it was 196 nM. As for `CN1CCN(Cc2ccc(NC(=O)Nc3ccc(N(C)c4ccnc(Nc5ccc(CS(C)(=O)=O)cc5)n4)cc3)cc2)CC1.Cl` [GW827654A], the potency estimated from few doses with PDGFRB (compound concentrations: 100 nM and 1000 nM (sheet 'Samples'), CATDS: 3.4418079191200303E-2) is 1860 nM. On to `Fc1ccc(-c2c(-c3ccncc3)[nH]c3nccnc23)cc1` [RO1155697-000], for which the potency estimated from few doses with BUB1 (setting [1]) is 1970 nM; in the experiment with CSNK1D (setting [1]), 8.23 nM; in the experiment with MAPK9 (setting [1]), 368 nM; in the experiment on NQO1, 1590 nM. Turning to `Cc1cc(O)cc(C)c1/C=C/c1cncc(-c2nn[nH]n2)c1.Cl` [GW441806A], the potency estimated from few doses in the experiment with EPHA2 (CATDS: 4.6112446535010898E-2) is 1310 nM. On to `CN1CCc2ccc(Nc3nccc(-c4c(-c5cccc(NC(=O)c6c(F)cccc6F)c5)nc5ccccn45)n3)cc2C1.Cl` [GSK1010829B], for which the potency estimated from few doses in the experiment with MAP4K5 (compound concentrations: 100 nM and 1000 nM (sheet 'Samples'), CATDS: 3.0196131161379001E-2) is 2130 nM. Turning to `CNC(=O)c1ccccc1Nc1nc(Nc2cccc(CS(C)(=O)=O)c2)ncc1C.O=CO` [GSK1520489A], the potency estimated from few doses is 66.2 nM with EPHA2 (CATDS: 2.7940284559804102E-2); 1170 nM in the experiment with MAPK9 (compound concentrations: 100 nM and 1000 nM (sheet 'Samples'), CATDS: 1.0219205948468601E-2); 1420 nM in the experiment on PDGFRB (compound concentrations: 100 nM and 1000 nM (sheet 'Samples'), CATDS: 9.8482456119854799E-3). For `CC(=O)c1c(-c2ccncc2)[nH]c(-c2ccncc2)c1C` [GW493036X], the potency estimated from few doses was 2040 nM in the experiment on CSNK1D (setting [1]) and 1110 nM in the experiment with NQO2 (setting [1]). Regarding `COc1ccc(C2=C(Nc3cccc(O)c3)C(=O)NC2=O)cc1` [SB-390766], the potency estimated from few doses in the experiment on TGFBR2 is 2030 nM. In the case of `Cc1ccc(-n2nc(C(C)(C)C)cc2NC(=O)Nc2ccc(OCCN3CCOCC3)cc2)cc1` [BIRB0876BS], the potency estimated from few doses in the experiment on PIK3CD (setting [1]) is 9.61 nM.

As for `Cc1[nH]nc2c1N=C(c1ccccc1Cl)c1cc([N+](=O)[O-])ccc1N2` [RO0274406-000], in the experiment on PDXK (CATDS: 8.1891234484878103E-2), the potency estimated from few doses was 832 nM. On to `COc1ccc(-c2nn3ncccc3c2-c2ccnc(Nc3ccc4c(c3)OCCO4)n2)cc1` [GW827106X], for which the potency estimated from few doses in the experiment on CSNK1D (compound concentrations: 100 nM and 1000 nM (sheet 'Samples'), CATDS: 4.1816048723515499E-2) is 2430 nM; with MAPK9 (compound concentrations: 100 nM and 1000 nM (sheet 'Samples'), CATDS: 4.4079434043462103E-2), 2070 nM.

As for `Cc1ccc(CC(=O)N2CCc3cc(-c4cn(C)c5ncnc(N)c45)ccc32)cc1` [GSK2634758A], the potency estimated from few doses in the experiment on DJA1 (CATDS: 0.16738098836047199) is 1400 nM; with NQO2 (compound concentrations: 100 nM and 1000 nM (sheet 'Samples'), CATDS: 0.188092935593722), 1120 nM; in the experiment with PDXK (CATDS: 0.16794834883854801), 1390 nM.

`Cc1ccc(NC(=O)Nc2ccccc2)cc1-c1ccc(C(=O)Nc2ccncc2)cc1` [GSK1398471A]: the potency estimated from few doses in the experiment with PDGFRB (compound concentrations: 100 nM and 1000 nM (sheet 'Samples'), CATDS: 0.100538994858546) was 1940 nM. As to `COc1cc2ncn(-c3cc(OCc4sccc4Cl)c(C(N)=O)s3)c2cc1OC` [GSK448459A], the potency estimated from few doses with MAP4K5 (setting [1]) was 30.8 nM. Same read-out and setting: the value for `COc1cc2ncn(-c3cc(O[C@H](C)c4ccccc4Cl)c(C(N)=O)s3)c2cc1OC` [GSK237701A] was 1160 nM. On to `Cc1ccc(NC(=O)c2ccc(Cl)cc2)cc1-c1ccc(C(=O)Nc2ccncc2)cc1` [GSK1398467A], for which, in the experiment on CSNK1D (compound concentrations: 100 nM and 1000 nM (sheet 'Samples'), CATDS: 0.16187565637937301), the potency estimated from few doses is 2020 nM.

`Nc1c(C(=O)c2ccccc2)cnn1-c1ccc(F)cc1` [RO1151246-000]: the potency estimated from few doses was 1470 nM in the experiment with MAP2K1, 1540 nM in the experiment with MAP2K2 (setting [1]) and 665 nM with MAPKAPK2 (setting [1]). Take `Cn1cc(C2=C(c3cn(CCCCCO)c4ccccc34)C(=O)NC2=O)c2ccccc21` [RO0318053-000]: the potency estimated from few doses in the experiment on NQO2 (compound concentrations: 100 nM and 1000 nM (sheet 'Samples'), CATDS: 9.2585577918862794E-2) is 959 nM; in the experiment on PDXK (CATDS: 0.25573485461169798), 60.4 nM. In the case of `Cn1cc(C2=C(c3ccccc3[N+](=O)[O-])C(=O)NC2=O)c2ccccc21` [RO0317753-000], the potency estimated from few doses in the experiment with NQO2 (compound concentrations: 100 nM and 1000 nM (sheet 'Samples'), CATDS: 7.9210826703434503E-2) is 1280 nM; in the experiment on PDXK (CATDS: 8.6520417055061499E-2), 907 nM.

Regarding `CCS(=O)(=O)c1ccc(OC)c(Nc2ncc(-c3cccc(F)c3)o2)c1` [GW621970X_KCGS], in the experiment with PDGFRB (setting [1]), the potency estimated from few doses is 1960 nM.

Values taken from publication PMC11062922 (Nature Chemical Biology, 2023).
